D3 ag – D3 dopamine receptor (human) agonism; P35462; D3R DiscoveRx beta-arrestin cells, luminescence, 90 min; max activation, %; actives 0.58% (n = 410,000); AID 652048; in the data active means max activation above about 30%; further: 0% is about no effect
Target sequence (P35462 whole entry, looked up): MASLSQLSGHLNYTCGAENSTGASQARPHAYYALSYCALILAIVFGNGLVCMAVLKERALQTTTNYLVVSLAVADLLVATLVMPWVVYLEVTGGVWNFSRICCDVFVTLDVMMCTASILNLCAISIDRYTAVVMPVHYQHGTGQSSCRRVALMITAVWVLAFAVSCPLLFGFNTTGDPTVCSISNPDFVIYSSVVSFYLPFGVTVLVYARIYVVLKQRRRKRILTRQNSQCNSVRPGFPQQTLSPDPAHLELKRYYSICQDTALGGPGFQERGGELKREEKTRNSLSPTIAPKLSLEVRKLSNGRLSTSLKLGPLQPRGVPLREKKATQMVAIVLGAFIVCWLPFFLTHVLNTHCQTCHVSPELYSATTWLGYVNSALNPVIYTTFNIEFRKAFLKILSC
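Agonist-mode cell screen: cells plated at 1500/well and incubated overnight at 37 °C, then exposed to library compounds for 90 min at 37 °C. Detection reagent was added for 30–60 min at room temperature, and luminescence was read.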
DRD3 antagonist – antagonists of human D3 dopamine receptor; P35462; AID 652054; D3R cells, DiscoveRx beta-arrestin luminescence, antagonist mode; active compounds read low; max response, negative = inhibition, %; actives 2.5% (n = 360,000); in the data active means max response below about -50%; inconclusive means no clear call, values can overlap the other calls; further: on the % scale 0 is the no-effect control and ±100 the full control effect
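Cells plated overnight at 1500 cells/well, then exposed to library compounds with dopamine controls for 90 minutes at 37 degrees C. DiscoveRx reagent added for 30–60 minutes at room temperature; luminescence read, quantitative HTS format.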
ClpP mod – qHTS Assay for Activators of ClpP. Potency, µM (series often up to 57.5 µM), without a hit: at the highest dose activity change, negative = active. purified B. subtilis ClpP, FRET peptide cleavage, 20 min. actives 1.9% (n = 340,000); active means well fitted falling curve with a large enough effect; inconclusive means small, poorly fitted or top-dose-only effect; inactive means no such curve, though single readings can be large or run the other way; further: potency means the concentration at half of the fitted maximal effect; the source files actives as falling curves though it sought activators and does not explain the sign; nearly all actives have a fitted effect of over 65% in size
Target sequence (P80244 whole entry, looked up): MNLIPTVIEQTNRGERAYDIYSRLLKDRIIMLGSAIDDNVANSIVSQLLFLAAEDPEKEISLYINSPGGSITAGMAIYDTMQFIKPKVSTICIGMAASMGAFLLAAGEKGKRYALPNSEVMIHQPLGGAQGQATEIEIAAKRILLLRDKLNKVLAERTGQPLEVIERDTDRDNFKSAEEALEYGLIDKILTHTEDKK
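Purified B. subtilis ClpP, 10 microg/mL final in Tris/HCl pH8 with KCl, BSA, glycerol and Tween-20, cleaved an Abz/nitrotyrosine-quenched decapeptide. Fluorescence (ex 320, em 430) was read at 0 and 20 min at room temperature. Delta was normalized to 5.8 microM ADEP and DMSO/no-enzyme controls.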
TDP1 cell CPT – growth inhibition of DT40 Tdp1-/-;hTDP1 cells with camptothecin (screen for TDP1 inhibitors) | chicken DT40 Tdp1-/-;hTDP1 cells + 20 nM CPT, ATP luminescence, 48 h | Potency, µM (titrated, usually from 46.2 µM), inactives show top-dose activity change, negative = growth inhibition, actives largely listed as inhibitors | actives 12% (n = 420,000) | AID 686979; further: potency means the concentration at half of the fitted maximal effect; on the % scale 0 is the no-effect control and ±100 the full control effect; nearly all actives have a fitted effect of over 55% in size
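Cell growth measured by CellTiter-Glo luminescence after a minimum 48 h, 37 C compound exposure with 20 nM CPT in Tdp1-knockout DT40 cells stably expressing hTDP1, seeded 400/well; qHTS titration format.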
IL-1B inflam inh – inflammasome signaling inhibition, IL-1 beta readout; activity change, % at 57.5 µM; THP-1 LPS/ATP IL-1B secretion, AlphaLISA, 16 h; active compounds read low; actives 4.7% (n = 360,000); in the data active means activity change below about -50%; inconclusive means mostly about -30% to -49%; further: on the % scale 0 is the no-effect control and ±100 the full control effect
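Secreted IL-1B measured by AlphaLISA bead assay after 16 h compound exposure of THP-1 cells; compounds (final up to 57.5 uM) added 1 h before LPS (250 ng/mL) and ATP (1.25 mM) stimulation; lower signal means less secretion.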
TDP1 cell noCPT – qHTS for Inhibitors of human tyrosyl-DNA phosphodiesterase 1 (TDP1): qHTS in cells in absence of CPT; DT40 Tdp1-/- hTDP1 cells, no CPT, ATP luminescence, 48 h; Potency, µM (top dose mostly 46.2 µM), for the others: at the top dose activity change, negative = growth inhibition, usual class: inhibitors; actives 15% (n = 420,000); AID 686978, 2013; further: potency means the concentration at half of the fitted maximal effect; on the % scale 0 is the no-effect control and ±100 the full control effect; nearly all actives have a fitted effect of over 55% in size
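Compound effects on proliferation are scored in DT40 Tdp1-/-;hTDP1 cells in the absence of CPT. ATP levels (CellTiter-Glo luminescence) are recorded after a ≥48 hr, 37 °C incubation.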
Starred values were filed as active, the others as inactive; ? = inconclusive; . = no result shown; ! = not active in a repeat. The list is not random: actives were taken first. Their share in the collection is about 21%. Unless noted, the call rests on the fitted dose curve; in most records, active means well fitted inhibition curve with a large enough effect; inconclusive means small, poorly fitted or top-dose-only effect; inactive means flat fitted curve, though single readings scatter.

SMILES	D3 ag	DRD3 antagonist	ClpP mod	TDP1 cell CPT	IL-1B inflam inh	TDP1 cell noCPT
O=C(Cc1ccc(S(=O)(=O)N2CCOCC2)s1)N1CCN(S(=O)(=O)c2cccc(Cl)c2)CC1	-3	-5	-13%	16µM*	0	16µM*
Brc1ccc2ncnc(NCc3ccco3)c2c1	1	-6	-5%	21µM*	-9	18µM*
CCOc1ccc(CCNC(=O)Cn2nc(CC)n3c(cc4ccccc43)c2=O)cc1	7	.	-20%	-20%	.	?
O=C(c1ccc2c(c1)N(Cc1cccc(Cl)c1)C(=O)c1ccccc1S2(=O)=O)N1CCCC1	3	.	-3%	23µM*	.	21µM*
CCOc1ccc(N=Cc2ccc(N(C)C)cc2)c(O)c1	2	-11	-11%	15µM*	18	7.3µM*
CCN(CC)CC(=O)N1c2ccccc2CCc2ccc(NC(=O)c3cc(OC)c(OC)c(OC)c3)cc21	6	4	.	6%	.	2%
CN(C)S(=O)(=O)N1CCN(c2ccnc3cc(Cl)ccc23)CC1	-3	-10	0%	23µM*	?	13µM*
CN(C)c1ccc(-c2nc(-n3ccnc3)c3ccccc3n2)cc1	.	.	.	13µM*	.	18µM*
COc1ccc2c(ccc[n+]2CC(=O)c2ccccc2)c1	-5	7	-23%	?	31	5%
CNC(=O)c1cc(Nc2nnc(-c3ccc(O)cc3)c3ccccc23)ccc1OC	-7	10	-4%	16µM*!	-59*	?
COc1ccc(NC(=O)c2c(NCc3sccc3C)sc3c2CCCCC3)c(OC)c1	6	.	0%	3.3µM*	.	3.3µM*
COc1ccc(-c2nn(CC(=O)Nc3ccc(Cl)c(Cl)c3)c(=O)c3ccccc23)cc1	-4	-17	?	-12%	-18	-19%
O=C(NC(c1cccnc1)C(F)(F)F)c1cc(COc2ccc3c(c2)CCCC3)on1 (configuration not stated)	8	35	-1%	4.1µM*	?	2.6µM*
CCc1ccc(NC(=O)C2CCCN(S(C)(=O)=O)C2)cc1 (configuration not stated)	-3	-10	.	?	-3	?
O=C(CC[C@H]1O[C@@H](n2ccc(=O)[nH]c2=O)[C@H](O)[C@@H]1O)NCC(c1ccccc1)c1ccccc1	-11	0	0%	-3%	0	-16%
Cc1ccc(CCNC(=O)c2oc(=O)c3ccccc3c2-c2ccc(C)cc2)cc1	3	.	-1%	?	.	23µM*
O=C(c1ccc(Br)o1)N1CCN(Cc2ccc3c(c2)OCO3)CC1	-4	-81*	-3%	-20%	?	-25%
Cc1c(C(C)CCCO)oc(=O)c2c1Oc1c(C)c(C(C)C[C@H](C)O)oc(=O)c1C2 (some centres not stated)	15	16	-7%	?	5	?
CC(C)Cn1c(N)c(C(=O)COC(=O)c2cc(F)cc(F)c2)c(=O)n(C)c1=O	1	5	2%	-25%	23	?
CCN(CC)S(=O)(=O)N1CCC(C(=O)NCc2ccc(C)cc2)CC1	3	-8	-2%	-8%	-5	-15%
CCN1C(=O)CC(C(C)C)N(C2CCCC2)c2nc(Nc3ccc(C(=O)NC4CCN(C)CC4)cc3OC)ncc21 (configuration not stated)	4	10	-20%	?	-74*	?
CN(C)CC[n+]1ccc(C(=O)c2ccccc2)cc1	1	7	-3%	4.1µM*	7	2.6µM*
CCC(=O)N(CCC(c1ccco1)c1ccccc1OC)Cc1cccs1 (configuration not stated)	-1	-27	-1%	?	?	?
CN1CCN(Cc2ccc(OCc3ccccc3)cc2)CC1	-3	-6	0%	-24%	-13	-9%
CCCNC(=O)Cn1cnc2sc(C(=O)N3CCCC(C(=O)OCC)C3)c(C)c2c1=O (configuration not stated)	2	2	0%	7%	3	-9%
SMILES	D3 ag	DRD3 antagonist	ClpP mod	TDP1 cell CPT	IL-1B inflam inh	TDP1 cell noCPT
O=C(c1ccco1)N1N=C(c2ccc(Cl)cc2)CC1(O)C(F)(F)F (configuration not stated)	4	9	.	?	?	?
Fc1cccc(CN2CCC(Cc3ccccc3)CC2)c1	-5	-53*	0%	-15%	33	-23%
S=C(NCCc1ccccc1)N/N=C/c1c(Cl)cccc1Cl	-6	?	1%	?	12	16µM*
Cc1cccc(/C=C\c2ccccc2)n1	.	.	.	?	.	-72%
COc1ccc(-n2c(SCC(=O)N3CCC(C)CC3)nc3c([nH]c4ccccc43)c2=O)cc1	3	.	-26%	-2%	.	2%
CN(C)c1ccnc2sc3c(=O)n(-c4ccccc4)cnc3c12	1	-11	-19%	?	0	-25%
Cc1ccc2nc(-c3ccc(NC(=O)C(C)Sc4nncs4)cc3)sc2c1 (configuration not stated)	12	36	3%	?	-20	9.2µM*
CCCCOc1ncnc2c1[nH]c1ccc(OC)cc12	12	38	?	?	23	?
N#Cc1ccc(NC(=O)COCc2cc(-c3ccc(F)cc3)on2)cc1	10	.	1%	?	.	21µM*
Cc1cnc(C)c(Nc2nc(C(N)c3ccccc3)cs2)n1 (configuration not stated)	-1	16	-10%	?	0	?
O=C(Cn1cc(SCc2ccc(C(F)(F)F)cc2)c2ccccc21)N1CCCCCC1	-7	.	2%	18µM*	.	?
CCOc1ccc(N/C(SCc2cccc([N+](=O)[O-])c2)=C(/C#N)C(N)=O)cc1	-13	?	.	?	-73*	21µM*
N#Cc1ccc(C(=O)N2CCCCC2c2cc(C(=O)Nc3ccc4c(c3)OCO4)no2)cc1 (configuration not stated)	1	0	0%	?	-16	23µM*
Cc1ccc(S(=O)(=O)N(CC#N)CC#N)cc1	2	8	.	0%	45	-4%
CC(C)/C(O)=C1/C(=O)OC(c2ccoc2)[C@@]2(C)C(O)C(O)[C@@]34OC5(C)OC67CC(C)(C(O)[C@@]6(O)C(O)[C@@]3(O5)C12)C(CC(=O)O)[C@@]74C (some centres not stated)	.	.	.	10%	.	-4%
CC(=O)c1ccc(NC(=O)CSc2ccc3nnc(CCNS(=O)(=O)c4ccc(C)cc4)n3n2)cc1	3	.	-3%	-28%	.	?
CCN(CC)c1nc(-c2ccc(C(C)(C)C)cc2)nc2ccccc12	-19	.	-8%	23µM*	.	?

Screening data (PubChem BioAssay)
